# Measurements reported in PubChem BioAssay AID1159580 (chemical genetic matrix, 2015).
# Several values for one entry are separate records, joined by “and”; a condition that tells them apart may be missing. Equal values may be shown once. Among all 5,500 compounds or so, about 2,000 (36%) were called active. Roughly 18% stayed inconclusive and do not appear here. The list shows a part of the results. A number with no mark means an inactive call. Rule as the data show it: active = normalized growth mostly below about 0.91 (no sharp cut-off); inconclusive = no clear call, values can overlap the other calls; inactive = mostly above about 0.92.
# Assay: chemical genetic growth profiling, strain panel (AID 1159580);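 also: tested at 20 µM; growth read once vehicle control cultures reached saturation at 30 °C; 1 = growth at the plate median or of vehicle wells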
# Conditions: S. cerevisiae deletion strains, growth OD
smiles,measurement,setting,value
COc1cc2occc2c2oc(=O)ccc12,normalized growth,"locus YAL021C, strain ccr4, stronger effect = lower value",1.01
same,normalized growth,"locus YAL026C, strain drs2, stronger effect = lower value",0.984
same,normalized growth,"locus YAL030W, strain snc1, stronger effect = lower value",1.01
same,normalized growth,"locus YBL061C, strain skt5, stronger effect = lower value",0.992
same,normalized growth,"locus YBR009C, strain hhf1, stronger effect = lower value",0.982
same,normalized growth,"locus YBR021W, strain FUR4, stronger effect = lower value",0.965
same,normalized growth,"locus YBR023C, strain chs3, stronger effect = lower value",1
same,normalized growth,"locus YBR171W, strain sec66, stronger effect = lower value",1.02
same,normalized growth,"locus YBR229C, strain ROT2, stronger effect = lower value",0.949
same,normalized growth,"locus YBR231C, strain swc5, stronger effect = lower value",0.962
same,normalized growth,"locus YBR279W, strain paf1, stronger effect = lower value",1.01
same,normalized growth,"locus YCL011C, strain gbp2, stronger effect = lower value",1.01
same,normalized growth,"locus YCL016C, strain dcc1, stronger effect = lower value",0.972
same,normalized growth,"locus YCL029C, strain bik1, stronger effect = lower value",0.931
same,normalized growth,"locus YCL069W, strain vba3, stronger effect = lower value",1.03
same,normalized growth,"locus YCR088W, strain abp1, stronger effect = lower value",1.02
same,normalized growth,"locus YDL005C, strain med2, stronger effect = lower value",1.01
same,normalized growth,"locus YDL035C, strain GPR1, stronger effect = lower value",0.92
same,normalized growth,"locus YDL040C, strain nat1, stronger effect = lower value",1.02
same,normalized growth,"locus YDL074C, strain BRE1, stronger effect = lower value",0.842
same,normalized growth,"locus YDL101C, strain DUN1, stronger effect = lower value",0.939
same,normalized growth,"locus YDL185W, strain tfp1, stronger effect = lower value",0.936
same,normalized growth,"locus YDL192W, strain arf1, stronger effect = lower value",0.887 (active)
same,normalized growth,"locus YDR001C, strain nth1, stronger effect = lower value",1.01
same,normalized growth,"locus YDR069C, strain doa4, stronger effect = lower value",0.98
same,normalized growth,"locus YDR101C, strain arx1, stronger effect = lower value",0.897 (active)
same,normalized growth,"locus YDR137W, strain rgp1, stronger effect = lower value",1.06
same,normalized growth,"locus YDR159W, strain sac3, stronger effect = lower value",1.01
same,normalized growth,"locus YDR162C, strain NBP2, stronger effect = lower value",0.873
same,normalized growth,"locus YDR195W, strain ref2",1.29 [resistant] (active)
same,normalized growth,"locus YDR297W, strain sur2, stronger effect = lower value",0.998
same,normalized growth,"locus YDR318W, strain mcm21, stronger effect = lower value",0.948
same,normalized growth,"locus YDR334W, strain swr1, stronger effect = lower value",0.969
same,normalized growth,"locus YDR335W, strain msn5, stronger effect = lower value",0.968
same,normalized growth,"locus YDR388W, stronger effect = lower value",0.979
same,normalized growth,"locus YDR392W, strain spt3, stronger effect = lower value",0.792
same,normalized growth,"locus YDR502C, strain sam2, stronger effect = lower value",0.984
same,normalized growth,"locus YEL003W, strain gim4, stronger effect = lower value",0.985
same,normalized growth,"locus YEL037C, strain rad23, stronger effect = lower value",1
same,normalized growth,"locus YEL061C, strain CIN8 (second series), stronger effect = lower value",1
same,normalized growth,"locus YER015W, strain faa2, stronger effect = lower value",1
same,normalized growth,"locus YER016W, strain bim1, stronger effect = lower value",1.02
same,normalized growth,"locus YER110C, stronger effect = lower value",0.936
same,normalized growth,"locus YER111C, strain swi4, stronger effect = lower value",1.02
same,normalized growth,"locus YER155C, strain BEM2 (second series), stronger effect = lower value",0.821 (active)
same,normalized growth,"locus YER155C, strain BEM2, stronger effect = lower value",0.992
same,normalized growth,"locus YER167W, strain BCK2, stronger effect = lower value",0.967
same,normalized growth,"locus YFR010W, strain ubp6, stronger effect = lower value",0.957
same,normalized growth,"locus YGL078C, strain dbp3, stronger effect = lower value",1.02
same,normalized growth,"locus YGL086W, strain mad1, stronger effect = lower value",0.964
same,normalized growth,"locus YGL167C, strain pmr1, stronger effect = lower value",1.02
same,normalized growth,"locus YGL173C, strain kem1, stronger effect = lower value",1.01
same,normalized growth,"locus YGL227W, strain vid30, stronger effect = lower value",1.03
same,normalized growth,"locus YGL240W, strain doc1, stronger effect = lower value",0.92
same,normalized growth,"locus YGL248W, strain PDE1, stronger effect = lower value",0.964
same,normalized growth,"locus YGL253W, strain hxk2, stronger effect = lower value",1.01
same,normalized growth,"locus YGR078C, strain PAC10, stronger effect = lower value",0.95
same,normalized growth,"locus YGR135W, strain pre9, stronger effect = lower value",0.99
same,normalized growth,"locus YGR252W, strain gcn5, stronger effect = lower value",0.865
same,normalized growth,"locus YHR013C, strain ard1, stronger effect = lower value",1.08
same,normalized growth,"locus YHR027C, strain rpn1, stronger effect = lower value",0.998
same,normalized growth,"locus YHR030C, strain SLT2, stronger effect = lower value",0.982 and 0.967
same,normalized growth,"locus YHR079C, strain IRE1 (second series), stronger effect = lower value",0.984
same,normalized growth,"locus YHR079C, strain IRE1, stronger effect = lower value",0.958
same,normalized growth,"locus YHR094C, strain hxt1, stronger effect = lower value",0.975
same,normalized growth,"locus YHR129C, strain ARP1, stronger effect = lower value",0.98
same,normalized growth,"locus YHR142W, strain chs7, stronger effect = lower value",0.961
same,normalized growth,"locus YHR200W, strain rpn10, stronger effect = lower value",0.93
same,normalized growth,"locus YIL066C, strain RNR3, stronger effect = lower value",0.925
same,normalized growth,"locus YIL073C, strain SPO22, stronger effect = lower value",0.944
same,normalized growth,"locus YIL125W, strain kgd1, stronger effect = lower value",0.99
same,normalized growth,"locus YIR030C, strain dcg1, stronger effect = lower value",0.979
same,normalized growth,"locus YJL092W, strain hpr5, stronger effect = lower value",1.02
same,normalized growth,"locus YJL095W, strain BCK1 (second series), stronger effect = lower value",0.998
same,normalized growth,"locus YJL095W, strain BCK1, stronger effect = lower value",0.942 and 0.974
same,normalized growth,"locus YJL115W, strain asf1, stronger effect = lower value",0.991
same,normalized growth,"locus YJL129C, strain trk1, stronger effect = lower value",1.17 [resistant] (active)
same,normalized growth,"locus YJL134W, strain LCB3, stronger effect = lower value",0.967
same,normalized growth,"locus YJL154C, strain vps35, stronger effect = lower value",1.02
same,normalized growth,"locus YJL164C, strain tpk1, stronger effect = lower value",0.983
same,normalized growth,"locus YJL166W, strain qcr8, stronger effect = lower value",1.02
same,normalized growth,"locus YJL168C, strain set2, stronger effect = lower value",0.976
same,normalized growth,"locus YJL187C, strain SWE1 (second series), stronger effect = lower value",0.968
same,normalized growth,"locus YJL187C, strain SWE1, stronger effect = lower value",1.02
same,normalized growth,"locus YJR066W, strain TOR1, stronger effect = lower value",0.917
same,normalized growth,"locus YKL009W, strain mrt4, stronger effect = lower value",0.944
same,normalized growth,"locus YKL068W, stronger effect = lower value",1
same,normalized growth,"locus YKL085W, strain MDH1 (second series), stronger effect = lower value",0.991
same,normalized growth,"locus YKL085W, strain MDH1, stronger effect = lower value",0.991
same,normalized growth,"locus YKL160W, strain elf1, stronger effect = lower value",1.01
same,normalized growth,"locus YKL190W, strain CNB1, stronger effect = lower value",0.985
same,normalized growth,"locus YKR001C, strain vps1, stronger effect = lower value",0.877 (active)
same,normalized growth,"locus YKR026C, strain gcn3, stronger effect = lower value",1.03
same,normalized growth,"locus YKR091W, strain srl3, stronger effect = lower value",1.02
same,normalized growth,"locus YLL001W, strain dnm1, stronger effect = lower value",1
same,normalized growth,"locus YLL026W, stronger effect = lower value",1.02
same,normalized growth,"locus YLL041C, strain sdh2, stronger effect = lower value",1
same,normalized growth,"locus YLR027C, strain aat2, stronger effect = lower value",1.01
same,normalized growth,"locus YLR039C, strain RIC1, stronger effect = lower value",1
same,normalized growth,"locus YLR058C, strain SHM2, stronger effect = lower value",0.976
same,normalized growth,"locus YLR102C, strain apc9, stronger effect = lower value",0.985
same,normalized growth,"locus YLR113W, strain HOG1, stronger effect = lower value",1
same,normalized growth,"locus YLR221C, strain rsa3, stronger effect = lower value",1.02
same,normalized growth,"locus YLR258W, strain gsy2, stronger effect = lower value",1.03
same,normalized growth,"locus YLR262C, strain YPT6 (second series), stronger effect = lower value",1.02
same,normalized growth,"locus YLR262C, strain YPT6, stronger effect = lower value",1.06
same,normalized growth,"locus YLR268W, strain sec22, stronger effect = lower value",0.887
same,normalized growth,"locus YLR320W, strain mms22, stronger effect = lower value",0.857 (active)
same,normalized growth,"locus YLR342W, strain FKS1 (second series), stronger effect = lower value",0.944
same,normalized growth,"locus YLR342W, strain FKS1, stronger effect = lower value",1.02
same,normalized growth,"locus YLR357W, strain rsc2, stronger effect = lower value",1.16 [resistant] (active)
same,normalized growth,"locus YLR370C, strain arc18, stronger effect = lower value",1.03
same,normalized growth,"locus YLR371W, strain rom2, stronger effect = lower value",0.861 (active)
same,normalized growth,"locus YLR384C, strain iki3, stronger effect = lower value",1.01
same,normalized growth,"locus YLR418C, strain cdc73, stronger effect = lower value",0.914
same,normalized growth,"locus YML016C, strain PPZ1, stronger effect = lower value",0.956
same,normalized growth,"locus YML032C, strain rad52, stronger effect = lower value",0.836 (active)
same,normalized growth,"locus YML120C, strain ndi1, stronger effect = lower value",1.04
same,normalized growth,"locus YML124C, strain tub3, stronger effect = lower value",0.982
same,normalized growth,"locus YMR058W, strain fet3, stronger effect = lower value",0.988
same,normalized growth,"locus YMR078C, strain ctf18, stronger effect = lower value",0.967
same,normalized growth,"locus YMR125W, strain sto1, stronger effect = lower value",1.02
same,normalized growth,"locus YMR129W, stronger effect = lower value",1.04
same,normalized growth,"locus YMR205C, strain PFK2, stronger effect = lower value",1.03
same,normalized growth,"locus YMR223W, strain ubp8, stronger effect = lower value",0.957
same,normalized growth,"locus YMR231W, strain pep5, stronger effect = lower value",1.01
same,normalized growth,"locus YMR307W, strain GAS1, stronger effect = lower value",0.932
same,normalized growth,"locus YNL067W, strain RPL9B, stronger effect = lower value",0.99
same,normalized growth,"locus YNL071W, strain lat1, stronger effect = lower value",1
same,normalized growth,"locus YNL183C, strain NPR1, stronger effect = lower value",0.935
same,normalized growth,"locus YNL209W, strain ssb2, stronger effect = lower value",0.995
same,normalized growth,"locus YNL233W, strain BNI4, stronger effect = lower value",0.942
same,normalized growth,"locus YNL248C, strain rpa49, stronger effect = lower value",0.681 (active)
same,normalized growth,"locus YNL250W, strain rad50, stronger effect = lower value",0.936
same,normalized growth,"locus YNL271C, strain bni1, stronger effect = lower value",0.97
same,normalized growth,"locus YNL298W, strain CLA4, stronger effect = lower value",0.915
same,normalized growth,"locus YNL307C, strain MCK1, stronger effect = lower value",0.959
same,normalized growth,"locus YNL322C, strain KRE1 (second series), stronger effect = lower value",0.998
same,normalized growth,"locus YNL322C, strain KRE1, stronger effect = lower value",0.99
same,normalized growth,"locus YNR049C, strain mso1, stronger effect = lower value",1.03
same,normalized growth,"locus YNR052C, strain pop2, stronger effect = lower value",0.988
same,normalized growth,"locus YOL012C, strain htz1",0.958
same,normalized growth,"locus YOL147C, strain pex11, stronger effect = lower value",0.952
same,normalized growth,"locus YOR001W, strain rrp6, stronger effect = lower value",0.985
same,normalized growth,"locus YOR061W, strain CKA2, stronger effect = lower value",0.939
same,normalized growth,"locus YOR069W, strain VPS5, stronger effect = lower value",0.984
same,normalized growth,"locus YOR070C, strain gyp1, stronger effect = lower value",0.995
same,normalized growth,"locus YOR080W, strain dia2, stronger effect = lower value",1.01
same,normalized growth,"locus YOR083W, strain WHI5, stronger effect = lower value",0.955
same,normalized growth,"locus YOR106W, strain vam3, stronger effect = lower value",0.987
same,normalized growth,"locus YOR136W, strain idh2, stronger effect = lower value",0.957
same,normalized growth,"locus YOR144C, strain elg1, stronger effect = lower value",0.95
same,normalized growth,"locus YOR184W, strain ser1, stronger effect = lower value",0.836 (active)
same,normalized growth,"locus YOR231W, strain MKK1, stronger effect = lower value",0.983
same,normalized growth,"locus YOR265W, strain rbl2, stronger effect = lower value",0.996
same,normalized growth,"locus YOR270C, strain vph1, stronger effect = lower value",0.934
same,normalized growth,"locus YOR290C, strain snf2, stronger effect = lower value",0.963
same,normalized growth,"locus YOR316C, strain cot1, stronger effect = lower value",0.99
same,normalized growth,"locus YPL051W, strain arl3, stronger effect = lower value",0.992
same,normalized growth,"locus YPL078C, strain atp4, stronger effect = lower value",0.987
same,normalized growth,"locus YPL106C, strain sse1, stronger effect = lower value",0.921
same,normalized growth,"locus YPL240C, strain hsp82, stronger effect = lower value",1.01
same,normalized growth,"locus YPL256C, strain CLN2, stronger effect = lower value",1.03
same,normalized growth,"locus YPR119W, strain clb2, stronger effect = lower value",0.992
same,normalized growth,"locus YPR141C, strain kar3, stronger effect = lower value",1
same,normalized growth,"locus YPR163C, strain tif3, stronger effect = lower value",0.911 (active)
same,normalized growth,"locus YPR167C, strain met16, stronger effect = lower value",0.995
same,normalized growth,"strain wtn01, stronger effect = lower value",0.902
